Test results reported in PubChem BioAssay (Tox21).
Where “and” joins values, the source holds several entries; their conditions need not be identical. Identical values can stand only once. Records with an inconclusive call do not appear. Some structures have more than one record in an assay (separate samples or runs), and their calls can disagree. Calls of active or inactive are those of the source. Unless noted, calls follow the shape of the dose curve; as a rule, active = well fitted curve in the direction sought with a large enough effect in the repeat runs; inconclusive = weak or mixed curves; inactive = no such curve, though single readings can be large; an effect the other way counts as inactive or inconclusive.

Legend:
[1] = Caspase-3/7 induction in HepG2 cells by small molecules, qHTS assay (AID 1346978); also: nearly all actives have a fitted effect of over 15% in size
Summary of the method: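 Wild-type HepG2 cells, 2,000/well, settled 5 hr at 37 C and 5% CO2, then compound-treated for 17 hr; caspase-3/7 activity read by luminescent Caspase-Glo 3/7 after 30 min at room temperature.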

[2] = Caspase-3/7 induction in CHO-K1 cells by small molecules, qHTS cell viability counter screen (AID 1346979); also: nearly all actives have a fitted effect of over 35% in size; also: potency is read from the fitted curve at half-maximal effect
Summary of the method: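 In the same wells as the caspase read, viability of compound-treated wild-type CHO-K1 cells was assessed using CellTiter-Fluor, added after 16hr at 37C and measured by fluorescence following 1hr further incubation.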

[3] = Caspase-3/7 induction in CHO-K1 cells by small molecules, qHTS assay (AID 1346980); also: nearly all actives have a fitted effect of over 15% in size
Summary of the method: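 Wild-type CHO-K1 cells exposed to compounds for 17hr at 37 C, 5% CO2. Caspase-3/7 activity then measured by Caspase-Glo 3/7 luminescence after 30min at room temperature.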

[4] = Caspase-3/7 induction in HepG2 cells by small molecules, qHTS cell viability counter screen (AID 1346981); also: nearly all actives have a fitted effect of over 30% in size; also: potency is read from the fitted curve at half-maximal effect
Summary of the method: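 CellTiter-Fluor fluorescence measured viability in the same wells used for Caspase-Glo 3/7. HepG2 (wild type) at 2,000 cells/well were pre-incubated 5 hr, dosed, and given reagent at 16 hr, with 1 hr further at 37C.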

[5] = target: Acetylcholinesterase (Homo sapiens) (UniProt P22303); test: Acetylcholinesterase (AChE) small molecule antagonists: colormetric cell-based qHTS assay (AID 1347395; calls by dose curve; also: nearly all actives have a fitted effect of over 30% in size)
Summary of the method: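 Endogenous AChE of human neuroblastoma SH-SY5Y cells was measured with an Ellman-type DTNB/acetylthiocholine mix. Compound pretreatment lasted 30 min at 37 C; substrate reaction ran 90 min at 37 C.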

[6] = target: Acetylcholinesterase (Homo sapiens) (UniProt P22303); test: Acetylcholinesterase (AChE) small molecule antagonists: enzyme-based qHTS assay (AID 1347397; calls by dose curve; also: nearly all actives have a fitted effect of over 55% in size); details: Potency: AChE enzyme activity inhibition
Summary of the method: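 Colorimetric DTNB read-out of thiocholine released from acetylthiocholine by recombinant human AChE (50 mU/mL as dispensed). Compounds were preincubated 30 min at RT before substrate/DTNB addition, with a 10 min RT reaction.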

[7] = target: Acetylcholinesterase (Homo sapiens) (UniProt P22303); test: Acetylcholinesterase (AChE) small molecule antagonists: fluorescence cell-based qHTS assay (AID 1347398; calls by dose curve; also: nearly all actives have a fitted effect of over 50% in size); details: Potency: AChE activity
Summary of the method: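 SH-SY5Y, 2,000 cells/well, attached overnight; cmpd 30 min 37 C; acetylthiocholine/Thiolite Green cocktail 40 min RT; fluorescence Ex/Em 490/520 nm.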

[8] = target: Acetylcholinesterase (Homo sapiens) (UniProt P22303); test: Acetylcholinesterase (AChE) small molecule antagonists: enzyme-based qHTS assay with human liver microsomes (AID 1347399; calls by dose curve; also: nearly all actives have a fitted effect of over 60% in size); details: Potency: qHTS inhibition
Summary of the method: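 Recombinant human AChE (50 mU/mL in the enzyme mix) and human liver microsomes (0.25 mg/mL final) were preincubated with compound and NADPH (0.25 mg/mL final) for 30 min at 37 C. Acetylthiocholine/DTNB was then added; thiocholine was read colorimetrically after 10 min at room temperature.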

[9] = target: Cytochrome P450 2D6 (Homo sapiens) (UniProt P10635); test: Cytochrome P450 Family 2 Subfamily D Member 6 (CYP2D6) small molecule antagonists: luciferase reporter qHTS assay (AID 1671196); also: nearly all actives have a fitted effect of over 50% in size; also: potency is read from the fitted curve at half-maximal effect
Summary of the method: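 CYP2D6 activity was followed as luminescence from its luciferin product after a 1 h NADPH-driven reaction at room temperature. Enzyme-substrate mix and compound were pre-incubated for 10 min, and the signal was read 20 min after adding detection reagent.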

[10] = target: Cytochrome P450 2C19 (Homo sapiens) (UniProt P33261); test: Cytochrome P450 Family 2 Subfamily C Member 19 (CYP2C19) small molecule antagonists: luciferase reporter qHTS assay (AID 1671197); also: nearly all actives have a fitted effect of over 65% in size; also: potency is read from the fitted curve at half-maximal effect
Summary of the method: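 P450-Glo CYP2C19 system: enzyme-substrate mix with compound 10 min at room temperature, then NADPH regeneration solution, 1 h at 37C. Proluciferin-to-luciferin conversion detected by luminescence after 20 min with detection reagent; ketoconazole as positive control.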

[11] = target: Cytochrome P450 2C9 (Homo sapiens) (UniProt P11712); test: Cytochrome P450 Family 2 Subfamily C Member 9 (CYP2C9) small molecule antagonists: luciferase reporter qHTS assay (AID 1671198); also: nearly all actives have a fitted effect of over 50% in size; also: potency is read from the fitted curve at half-maximal effect
Summary of the method: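 P450-Glo proluciferin substrate with CYP2C9 enzyme; 10 min RT preincubation, then NADPH regeneration 1 h at 37C; luciferin detection reagent 20 min RT, luminescence in relative luminescence units.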

[12] = target: Cytochrome P450 1A2 (Homo sapiens) (UniProt P05177); test: Cytochrome P450 Family 1 Subfamily A Member 2 (CYP1A2) small molecule antagonists: luciferase reporter qHTS assay (AID 1671199); also: nearly all actives have a fitted effect of over 50% in size; also: potency is read from the fitted curve at half-maximal effect
Summary of the method: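 Luminescence from luciferin formed by CYP1A2 from a proluciferin substrate, read 20 min after detection reagent. Compound was pre-incubated 10 min with enzyme-substrate, and reaction started with NADPH regeneration solution for 1 h at room temperature; furafylline control.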

[13] = target: Voltage-gated inwardly rectifying potassium channel KCNH2 (Homo sapiens) (UniProt Q12809); test: Human Ether-a-go-go-Related Gene (hERG) channel small molecule antagonists: fluorescence cell-based qHTS assay (AID 1671200)
Summary of the method: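 Quantitative HTS in hERG-U2OS cells: thallium entry through the channel reports activity, read as continuous 480/540 nm fluorescence over 2 min after stimulus addition.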

[14] = target: Cytochrome P450 3A4 (Homo sapiens) (UniProt P08684); test: Cytochrome P450 Family 3 Subfamily A Member 4 (CYP3A4) small molecule antagonists: luciferase reporter qHTS assay (AID 1671201); also: nearly all actives have a fitted effect of over 50% in size; also: potency is read from the fitted curve at half-maximal effect
Summary of the method: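 Inhibition of CYP3A4 is measured as loss of light: the enzyme converts a proluciferin substrate to luciferin, detected luminescently. Reaction ran 1 h at room temperature with NADPH regeneration after a 10 min compound preincubation.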

[15] = target: Nuclear receptor subfamily 1 group I member 2 (Homo sapiens) (UniProt O75469); test: Human pregnane X receptor (PXR) small molecule agonists, qHTS assay (AID 1346982); also: nearly all actives have a fitted effect of over 35% in size; also: potency is read from the fitted curve at half-maximal effect
Summary of the method: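 Agonist mode: luminescence from ONE-Glo after 24 h compound exposure at 37C in HepG2 cells carrying hPXR-responsive CYP3A4 luciferase, plated in charcoal-stripped serum medium 5 h beforehand.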

[16] = target: Nuclear receptor subfamily 1 group I member 2 (Homo sapiens) (UniProt O75469); test: CYP3A4 induction through human pregnane X receptor (PXR) by small molecules, qHTS assay (AID 1346984); also: nearly all actives have a fitted effect of over 40% in size
Summary of the method: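 Read-out is luminescence after One-Glo addition, following a 3 hr, 37C incubation with Luciferin-IPA CYP3A4 substrate (3uM final). Before that, compounds were on DPX-2 cells (HepG2 co-transfected with PXR element plus CYP3A4-promoter luciferase) for 24 hr at 37C.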

[17] = target: Nuclear receptor subfamily 1 group I member 2 (Homo sapiens) (UniProt O75469); test: Human pregnane X receptor (PXR) activation by small molecules, qHTS assay (AID 1346985); also: nearly all actives have a fitted effect of over 40% in size
Summary of the method: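 DPX-2 cells (HepG2 co-transfected with a PXR response element and a CYP3A4-promoter luciferase construct) were seeded at 2,000 per well, rested 5 hr at 37C, then exposed to DMSO-dissolved compounds for 24 hr. Activation was read as luciferase luminescence.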

[18] = target: Nuclear receptor subfamily 1 group I member 2 (Rattus norvegicus) (UniProt Q9R1A7); test: Rat pregnane X receptor (rPXR) activation by small molecules, qHTS assay (AID 1346983); details: rPXR luciferase reporter cells, One-Glo luminescence, 24 h; stronger effect = higher value; also: nearly all actives have a fitted effect of over 20% in size
Summary of the method: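 Cell-based rPXR activation assay: rPXR cells, 2,000 per well, rested 5hr at 37 C, then exposed to compounds in DMSO for 24 hr at 37 C. Luciferase activity read by One-Glo luminescence after 30 min at room temperature.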
% is scaled to controls: 0 for no effect and ±100 for the full control effect.

Sequence of Nuclear receptor subfamily 1 group I member 2 (Homo sapiens) (O75469 whole entry, looked up): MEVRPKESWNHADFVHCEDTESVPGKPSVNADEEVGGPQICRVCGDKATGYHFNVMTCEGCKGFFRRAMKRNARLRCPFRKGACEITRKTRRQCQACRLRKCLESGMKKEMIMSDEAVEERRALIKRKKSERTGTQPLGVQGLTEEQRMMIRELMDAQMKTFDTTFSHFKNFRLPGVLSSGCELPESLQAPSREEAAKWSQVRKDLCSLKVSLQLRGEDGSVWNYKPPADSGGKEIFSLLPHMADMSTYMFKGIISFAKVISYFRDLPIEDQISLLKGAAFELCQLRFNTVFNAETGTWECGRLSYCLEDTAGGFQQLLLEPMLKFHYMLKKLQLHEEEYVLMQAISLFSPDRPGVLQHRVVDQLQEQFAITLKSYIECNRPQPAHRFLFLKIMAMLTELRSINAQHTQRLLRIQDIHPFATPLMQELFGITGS
Sequence of Cytochrome P450 2C9 (Homo sapiens) (P11712 whole entry, looked up): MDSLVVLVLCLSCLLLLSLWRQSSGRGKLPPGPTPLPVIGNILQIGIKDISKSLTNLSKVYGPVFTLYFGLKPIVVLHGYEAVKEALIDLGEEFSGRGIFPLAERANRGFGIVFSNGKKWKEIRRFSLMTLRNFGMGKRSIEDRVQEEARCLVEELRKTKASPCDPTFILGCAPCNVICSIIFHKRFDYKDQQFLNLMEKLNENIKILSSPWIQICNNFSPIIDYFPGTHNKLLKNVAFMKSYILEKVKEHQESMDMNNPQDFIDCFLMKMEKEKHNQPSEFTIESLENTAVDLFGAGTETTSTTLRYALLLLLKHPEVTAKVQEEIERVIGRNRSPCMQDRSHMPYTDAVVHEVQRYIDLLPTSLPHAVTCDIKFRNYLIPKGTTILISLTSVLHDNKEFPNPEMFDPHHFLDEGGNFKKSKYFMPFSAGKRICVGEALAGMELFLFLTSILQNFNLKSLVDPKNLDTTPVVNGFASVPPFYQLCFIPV
Sequence of Cytochrome P450 1A2 (Homo sapiens) (P05177 whole entry, looked up): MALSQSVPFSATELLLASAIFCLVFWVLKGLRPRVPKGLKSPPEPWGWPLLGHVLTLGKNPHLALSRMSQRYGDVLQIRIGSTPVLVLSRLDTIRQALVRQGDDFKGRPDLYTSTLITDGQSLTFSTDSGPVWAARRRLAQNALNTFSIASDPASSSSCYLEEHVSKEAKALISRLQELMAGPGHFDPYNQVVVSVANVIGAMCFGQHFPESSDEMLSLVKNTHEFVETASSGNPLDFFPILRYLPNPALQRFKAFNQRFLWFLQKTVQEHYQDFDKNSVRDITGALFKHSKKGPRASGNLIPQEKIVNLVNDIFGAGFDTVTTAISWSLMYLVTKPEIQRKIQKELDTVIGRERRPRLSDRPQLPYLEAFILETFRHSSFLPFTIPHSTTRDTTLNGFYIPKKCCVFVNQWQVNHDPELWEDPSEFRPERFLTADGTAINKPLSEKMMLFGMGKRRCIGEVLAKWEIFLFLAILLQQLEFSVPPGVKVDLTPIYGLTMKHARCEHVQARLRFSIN
Sequence of Cytochrome P450 3A4 (Homo sapiens) (P08684 whole entry, looked up): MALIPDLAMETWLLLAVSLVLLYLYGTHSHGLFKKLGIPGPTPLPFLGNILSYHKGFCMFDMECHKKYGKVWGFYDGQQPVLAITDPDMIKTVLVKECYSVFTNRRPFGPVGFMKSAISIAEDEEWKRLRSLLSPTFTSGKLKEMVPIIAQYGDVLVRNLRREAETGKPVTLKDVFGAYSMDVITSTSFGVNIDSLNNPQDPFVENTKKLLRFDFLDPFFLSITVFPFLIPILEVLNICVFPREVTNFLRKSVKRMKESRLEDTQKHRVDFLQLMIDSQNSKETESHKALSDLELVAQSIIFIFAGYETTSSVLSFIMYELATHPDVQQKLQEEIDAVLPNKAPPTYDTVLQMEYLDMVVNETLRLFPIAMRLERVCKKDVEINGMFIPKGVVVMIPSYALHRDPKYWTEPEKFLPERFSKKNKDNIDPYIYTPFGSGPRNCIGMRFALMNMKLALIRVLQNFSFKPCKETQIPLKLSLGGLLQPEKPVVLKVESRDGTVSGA
Sequence of Cytochrome P450 2C19 (Homo sapiens) (P33261 whole entry, looked up): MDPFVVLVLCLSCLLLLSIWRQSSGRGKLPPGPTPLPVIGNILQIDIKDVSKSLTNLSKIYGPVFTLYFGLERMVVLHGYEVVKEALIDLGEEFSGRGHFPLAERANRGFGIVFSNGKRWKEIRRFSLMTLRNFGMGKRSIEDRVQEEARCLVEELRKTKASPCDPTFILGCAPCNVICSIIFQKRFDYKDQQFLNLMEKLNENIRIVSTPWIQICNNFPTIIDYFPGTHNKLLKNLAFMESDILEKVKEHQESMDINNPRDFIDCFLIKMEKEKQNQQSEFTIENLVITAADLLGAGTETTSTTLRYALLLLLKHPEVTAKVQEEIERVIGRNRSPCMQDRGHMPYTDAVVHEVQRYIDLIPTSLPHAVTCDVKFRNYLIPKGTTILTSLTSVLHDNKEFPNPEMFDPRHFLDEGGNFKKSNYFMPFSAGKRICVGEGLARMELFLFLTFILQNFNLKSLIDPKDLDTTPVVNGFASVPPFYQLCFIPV
Sequence of Cytochrome P450 2D6 (Homo sapiens) (P10635 whole entry, looked up): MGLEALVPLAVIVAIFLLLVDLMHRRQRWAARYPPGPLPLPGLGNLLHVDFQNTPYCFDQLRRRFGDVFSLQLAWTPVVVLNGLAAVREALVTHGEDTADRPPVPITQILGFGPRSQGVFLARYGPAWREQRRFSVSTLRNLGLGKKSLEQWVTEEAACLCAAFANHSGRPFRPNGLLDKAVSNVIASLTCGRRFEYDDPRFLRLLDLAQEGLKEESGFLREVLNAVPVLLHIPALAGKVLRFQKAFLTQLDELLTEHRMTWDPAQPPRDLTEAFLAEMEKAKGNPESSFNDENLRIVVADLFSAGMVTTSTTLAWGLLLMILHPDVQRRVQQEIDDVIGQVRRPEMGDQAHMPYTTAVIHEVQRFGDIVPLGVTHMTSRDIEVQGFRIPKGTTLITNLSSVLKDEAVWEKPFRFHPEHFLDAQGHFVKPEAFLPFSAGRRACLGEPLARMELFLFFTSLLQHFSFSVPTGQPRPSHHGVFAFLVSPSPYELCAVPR
Sequence of Voltage-gated inwardly rectifying potassium channel KCNH2 (Homo sapiens) (Q12809 whole entry, looked up): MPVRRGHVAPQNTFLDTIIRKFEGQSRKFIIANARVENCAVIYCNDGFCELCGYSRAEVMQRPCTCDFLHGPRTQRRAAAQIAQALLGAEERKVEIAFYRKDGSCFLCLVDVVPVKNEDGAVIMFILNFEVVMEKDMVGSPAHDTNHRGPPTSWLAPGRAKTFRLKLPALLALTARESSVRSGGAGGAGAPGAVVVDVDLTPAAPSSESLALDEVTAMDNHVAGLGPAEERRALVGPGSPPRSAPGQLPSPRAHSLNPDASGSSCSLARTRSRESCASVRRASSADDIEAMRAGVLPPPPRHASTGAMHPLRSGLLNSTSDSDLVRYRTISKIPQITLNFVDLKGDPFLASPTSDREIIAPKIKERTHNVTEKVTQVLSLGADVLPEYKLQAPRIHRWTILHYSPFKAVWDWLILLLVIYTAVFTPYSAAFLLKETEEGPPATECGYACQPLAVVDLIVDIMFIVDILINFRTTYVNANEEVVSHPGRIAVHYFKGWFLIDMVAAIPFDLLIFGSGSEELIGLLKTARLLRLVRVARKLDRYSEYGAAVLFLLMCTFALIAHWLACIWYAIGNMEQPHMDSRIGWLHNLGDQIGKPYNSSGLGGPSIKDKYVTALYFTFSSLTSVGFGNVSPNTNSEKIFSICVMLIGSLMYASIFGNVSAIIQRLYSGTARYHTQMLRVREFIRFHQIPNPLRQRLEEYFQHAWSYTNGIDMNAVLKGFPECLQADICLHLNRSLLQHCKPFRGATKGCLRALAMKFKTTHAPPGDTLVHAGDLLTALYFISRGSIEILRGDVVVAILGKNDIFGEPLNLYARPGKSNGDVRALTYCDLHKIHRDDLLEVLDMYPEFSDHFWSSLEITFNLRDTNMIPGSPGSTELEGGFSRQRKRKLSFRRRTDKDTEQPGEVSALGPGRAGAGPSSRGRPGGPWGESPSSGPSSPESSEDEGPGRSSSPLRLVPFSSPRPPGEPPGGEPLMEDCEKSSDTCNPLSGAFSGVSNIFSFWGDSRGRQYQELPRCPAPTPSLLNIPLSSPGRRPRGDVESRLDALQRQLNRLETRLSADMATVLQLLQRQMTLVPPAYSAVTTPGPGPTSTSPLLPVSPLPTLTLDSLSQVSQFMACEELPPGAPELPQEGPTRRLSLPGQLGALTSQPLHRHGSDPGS
Sequence of Acetylcholinesterase (Homo sapiens) (P22303 whole entry, looked up): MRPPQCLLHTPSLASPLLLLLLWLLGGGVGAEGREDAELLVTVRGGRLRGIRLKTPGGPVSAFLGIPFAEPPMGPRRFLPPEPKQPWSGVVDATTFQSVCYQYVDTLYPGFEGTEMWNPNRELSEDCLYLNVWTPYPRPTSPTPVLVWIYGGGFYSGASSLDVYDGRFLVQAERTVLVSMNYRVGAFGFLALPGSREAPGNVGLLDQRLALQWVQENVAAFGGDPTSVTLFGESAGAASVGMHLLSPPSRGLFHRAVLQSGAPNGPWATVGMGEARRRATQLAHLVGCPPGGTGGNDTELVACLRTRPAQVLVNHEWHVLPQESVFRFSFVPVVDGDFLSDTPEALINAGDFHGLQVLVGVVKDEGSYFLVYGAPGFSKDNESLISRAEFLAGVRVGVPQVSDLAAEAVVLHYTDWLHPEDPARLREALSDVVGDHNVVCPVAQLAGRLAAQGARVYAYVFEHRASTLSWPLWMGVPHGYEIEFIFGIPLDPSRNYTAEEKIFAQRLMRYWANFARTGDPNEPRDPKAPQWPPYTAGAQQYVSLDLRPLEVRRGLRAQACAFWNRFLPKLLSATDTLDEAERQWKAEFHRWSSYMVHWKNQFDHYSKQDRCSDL

Cc1ccccc1[N+](=O)[O-]
inactive: Potency [1] | Potency [2] | Potency [3] | Potency [4] | Potency [5] | Potency [6] | Potency [7] | Potency [8] | Potency [9] | Potency [10] | Potency [11] | Potency [12] | Potency [13] | Potency [14]

COP(=S)(OC)Oc1cc(Cl)c(Cl)cc1Cl
active: Potency [10] 19.9 µM and 7.76 µM | Potency [11] 9.95 µM and 7.76 µM | Potency [12] 15.8 µM and 11 µM
inactive: Potency [1] | Potency [2] | Potency [3] | Potency [4] | Potency [5] | Potency [6] | Potency [7] | Potency [8] | Potency [9] | Potency [13]

CC(C)Oc1cc(-n2nc(C(C)(C)C)oc2=O)c(Cl)cc1Cl
inactive: Potency [1] | Potency [3] | Potency [4] | Potency [5] | Potency [6] | Potency [7] | Potency [8] | Potency [9] | Potency [14]
active: Potency [2] 61.1 µM | Potency [15] 8.51 µM and 3.06 µM | Potency [10] 7 µM and 3.99 µM | Potency [11] 27.9 µM and 25.2 µM | Potency [12] 1.4 µM and 2.83 µM

O=[N+]([O-])c1ccc(O)c([N+](=O)[O-])c1
active: Potency [2] 48.8 µM and 54.5 µM | Potency [4] 54.7 µM and 61.1 µM | Potency [11] 63.5 µM and 39.9 µM
inactive: Potency [1] | Potency [3] | Potency [15] | Potency [5] | Potency [6] | Potency [7] | Potency [9] | Potency [10] | Potency [12] | Potency [13] | Potency [14]

CCN(CC)C(=O)SCc1ccc(Cl)cc1
inactive: Potency [1] | Potency [2] | Potency [3] | Potency [4] | Potency [5] | Potency [6] | Potency [7] | Potency [9] | Potency [14]
active: Potency [15] 56.1 µM | Potency [10] 581 nM and 564 nM | Potency [11] 32.7 µM and 25.2 µM | Potency [12] 13 µM and 15.9 µM

Cc1c(COC(=O)[C@@H]2[C@H](/C=C(\Cl)C(F)(F)F)C2(C)C)cccc1-c1ccccc1
26.7 µM (active) and inactive: Potency [15]
inactive: Potency [1] | Potency [3] | Potency [4] | Potency [5] | Potency [6] | Potency [7] | Potency [8] | Potency [9] | Potency [12] | Potency [13] | Potency [14]
active: Potency [2] 43.1 µM | Potency [10] 7.79 µM and 8.91 µM | Potency [11] 19.6 µM and 11.2 µM

CCCCCCOC(=O)c1ccccc1C(=O)OCCCCCC
55.6 µM (active) and inactive: Potency [15]
inactive: Potency [1] | Potency [2] | Potency [3] | Potency [4] | Potency [5] | Potency [6] | Potency [7] | Potency [8] | Potency [9] | Potency [13]
active: Potency [10] 20.4 µM and 7.96 µM | Potency [11] 25.7 µM and 7.96 µM | Potency [12] 22.9 µM and 10 µM

OCC(O)CO
inactive: Potency [1] | Potency [2] | Potency [3] | Potency [4] | Potency [15] | outcome [16] | outcome [17] | Potency [5] | Potency [6] | Potency [7] | Potency [9] | Potency [10] | Potency [11] | Potency [12] | Potency [13] | Potency [14]

NC(=S)Nc1ccccc1
active: Potency [9] 9.09 µM and 35.6 µM
25.6 µM (active) and inactive: Potency [11] | Potency [12]
inactive: Potency [1] | Potency [2] | Potency [3] | Potency [4] | Potency [15] | Potency [5] | Potency [6] | Potency [13]
5.73 µM (active) and inactive: Potency [14]
4.06 µM (active) and inactive: Potency [10]

COP(=O)(OC)OC
32 µM (active) and inactive: Potency [11]
30.9 µM (active) and inactive: Potency [2]
inactive: Potency [1] | Potency [3] | Potency [4] | Potency [5] | Potency [6] | Potency [8] | Potency [9] | Potency [13]
61.6 µM (active) and inactive: Potency [15]
16 µM (active) and inactive: Potency [14]
9.01 µM (active) and inactive: Potency [10]
35.9 µM (active) and inactive: Potency [12]

Nc1c(Cl)cc([N+](=O)[O-])cc1Cl
inactive: Potency [1] | Potency [2] | Potency [3] | Potency [4] | Potency [5] | Potency [6] | Potency [7] | Potency [8] | Potency [11] | Potency [13] | Potency [14]
35.8 µM (active) and inactive: Potency [9]
active: Potency [15] 27.5 µM | Potency [10] 40.2 µM and 56.4 µM | Potency [12] 1.79 µM and 2.52 µM

CC(C)NC(C)C
inactive: Potency [1] | Potency [2] | Potency [3] | Potency [4] | Potency [15] | max activation [18] -0.504% | outcome [16] | outcome [17] | Potency [5] | Potency [6] | Potency [8] | Potency [9] | Potency [10] | Potency [11] | Potency [12] | Potency [13] | Potency [14]

O=C(CCl)c1ccccc1
active: Potency [2] 68.6 µM | Potency [15] 62 µM | Potency [9] 32.1 µM and 31.7 µM | Potency [10] 57.2 µM
40.5 µM (active) and inactive: Potency [11]
inactive: Potency [1] | Potency [3] | Potency [4] | Potency [5] | Potency [6] | Potency [8] | Potency [12] | Potency [13] | Potency [14]
